Results: PubChem BioAssay AID504329 (Southern Research Specialized Biocontainment Screening …, 2011)
Hit rate of the full screen: of about 340,000 compounds, about 1,000 (0.29%) were called active. Only a sample is shown. Entries with a potency or affinity are not part of this list. Unmarked numbers belong to inactive results. No stated cut-off is given here; in the data, inconclusive means inhibition above about 27% without an active follow-up result; inactive means below that.

Assay: NS1A inhibition, H1N1 influenza, cell based functional assay (AID 504329)
Conditions: percent inhibition, at 12.5 µM, hits give high values

Structure (SMILES) | inhibition
Cc1ccc(SCC(=O)NCc2ccccc2)cc1 | -3.04%
Cc1ccccc1NC(=O)N(C(C)C)C(C)C | -12.5%
Nc1c(NC2CCCCC2)c2ccccc2oc1=O | 4.37%
O=C(Nc1ccccc1NC(=O)NC1CCCCC1)NC1CCCCC1 | 14%
Cc1nc(NC(=O)c2cc3c(C)nn(-c4ccccc4)c3s2)sc1C(=O)Nc1ccccc1 | 0.17%
COc1ccc(N2CC(C(=O)N/N=C/c3ccccc3)CC2=O)cc1 (configuration not stated) | -7.3%
CN(c1ccc(Cl)cc1)c1cc(=O)n(C)c2ccccc12 | 3.91%
COc1ccc(-c2cc(-c3ccccc3)[n+](C)c(-c3ccccc3)c2)cc1 | -1.4%
CN(C)c1ccc(/C=N/c2cc(-c3ccccc3)nn2-c2ccccc2)cc1 | -1.42%
CCCCC1(C)OC(=O)C(=Cc2ccc(N(C)C)cc2)C(=O)O1 (configuration not stated) | 0.99%
CN(C)c1ccc(-c2n(C)c3ccccc3[n+]2C)cc1 | 28.5%
COc1ccc2c(c1)c(=O)cc(-c1ccccc1)n2C | 0.17%
CN(C)c1ccc(/C=C2\SC(=O)N(CC(O)Cn3c4ccccc4c4ccccc43)C2=O)cc1 (configuration not stated) | -1.11%
C[n+]1c(-c2ccccc2)cc2c(=Cc3ccccc3)c3ccccc3n21 | -16.8%
CC(C)(C)CN1CCNC[C@H]1Cc1cccc2ccccc12 | 4.41%
CNCC(O)c1cc(OCc2ccccc2)c(OCc2ccccc2)cc1F (configuration not stated) | 2.8%
Cc1cc(Nc2cccc(F)c2)n2c(n1)nc1ccccc12 | -4.78%
CC(Sc1nnc(C2CC2)n1C1CC1)C(=O)c1ccc(F)cc1 (configuration not stated) | -11.2%
Clc1cccc(Cl)c1CSc1nnc([C@@H]2CCCN2)o1 | -1.85%
CC(=O)N1CCN(C(=O)COC(=O)CNC(=O)c2ccccc2C)CC1 | -1.13%
Cc1ccc(CNCC(O)(c2ccccc2)c2ccc(Cl)cc2)cc1 (configuration not stated) | 6.37%
Cn1c(SCC(=O)N2CCCC2=O)nnc1-c1ccccc1F | 6.14%
CN(C)c1ccc(C=c2c3ccccc3n3c2c2ccccc2[n+]3C)cc1 | 21%
CN(C)c1ccc(/C=C2\CCCc3c2nc2ccccc2c3C(=O)O)cc1 | 2.2%
C[n+]1c(-c2ccccc2)cc(-c2ccc(O)cc2)cc1-c1ccccc1 | -0.313%

Structure (SMILES) | inhibition
CCOC(=O)c1cc2c(C)n(-c3ccc(N(C)C)cc3)c(C)c2cc(C(=O)OCC)c1=O | -3.74%
CCOC(=O)c1cccc(NC(=O)c2ccc(N(C)C)cc2)c1 | 5.77%
COc1ccc(C(=O)c2ccc(N(C)C)cc2)c2ccccc12 | 11.2%
CN(C)c1ccc(/C=C/c2nc3ccccc3c(=O)n2-c2ccc(C(=O)O)cc2)cc1 | -25.3%
COc1cc(C=c2c3ccccc3n3c2cc(-c2ccccc2)[n+]3C)cc(OC)c1OC | 6.14%
COc1ccc(C)cc1NS(=O)(=O)c1ccc2c(c1)N(C)CCO2 | 3.31%
COC(=O)C1CN(C(=O)c2ccc(OC(F)F)cc2)c2ccccc2O1 (configuration not stated) | 8.47%
CN(CC(=O)Nc1ccccc1Cl)CC(=O)N1CCc2ccccc21 | -8.6%
CCOc1ccc(CC(=O)Nc2nccs2)cc1OCC | -1.94%
C=CCNc1nc(N)c([N+](=O)[O-])c(Nc2cccc(Cl)c2)n1 | 3.17%
CC(C)=CC(=O)Nc1nnc(-c2ccccc2C)s1 | -8.76%
O=C(CNCc1cccc(Cl)c1)N1CCc2ccccc2C1 | -4.83%
O=C(CNCc1ccc(Cl)cc1)N1CCc2ccccc2C1 | -2.57%
CC(=NNc1nc2ccccc2s1)c1ccncn1 | 6.3%
C/C(=N\Nc1nc2ccccc2s1)c1cccs1 | -10%
CN(C)c1ccc(/C=N/Nc2nc3ccccc3o2)cc1 | -0.4%
Oc1ccccc1/C=N/Nc1nc2ccccc2o1 | 12%
COc1cc(/C=N/Nc2nc3ccccc3o2)cc(OC)c1O | 1.3%
Cc1ccnc(Nc2nc3ccccc3o2)n1 | -3.68%
CCCN1CCC(N(C)CCc2ccc(OC)c(OC)c2)CC1 | -5.4%
CCOC(=O)C1=C(C)N(C[C@@H]2CC[C@@H](Cc3ccc(-c4ccccc4)cc3)O2)C(=O)NC1c1ccc(Cl)cc1 (some centres not stated) | -4.34%
Cc1cccc(C)c1NC(=O)COC(=O)COc1ccc2c(C)cc(=O)oc2c1 | 10.5%
COc1ccccc1-n1nnnc1SCC(=O)NCC1CCCO1 (configuration not stated) | -3.64%
Cc1cccc(NC(=S)N(CCCN2CCOCC2)Cc2cn(C)c3ccccc23)c1 | 4.41%
Cc1ccc2c(c1)-c1c(ssc1=S)C(C)(C)N2C(=O)CN1C(=O)c2ccccc2C1=O | 28.5%

Structure (SMILES) | inhibition
CCOc1ccc2c(c1)-c1c(ssc1=S)C(C)(C)N2C(=O)CSC1=NCCS1 | 20%
Cc1cc2c(cc1C)N(C(=O)CSC1=NCCS1)C(C)(C)c1ssc(=S)c1-2 | 14.7%
CC1(C)c2ssc(=S)c2-c2ccccc2N1C(=O)c1ccco1 | 2.72%
CCOC(=O)c1c(NC(=O)c2ccc(N3C(=O)[C@@H]4[C@H](C3=O)[C@H]3C=C[C@@H]4C3)cc2)sc2c1CCCC2 | -7.09%
CC(C)C(=O)Nc1ccc(NC(=S)NC(=O)c2ccccc2F)cc1 | 1.28%
O=S(=O)(NCCc1cn2ccccc2n1)c1ccc2c(c1)CCCC2 | 25.4%
S=C(CN1CCCC1=S)NCCc1ccccc1 | -5.27%
Cc1[nH]c2ccccc2c1CCNS(=O)(=O)c1ccc(S(N)(=O)=O)cc1 | 23.3%
CN(Cc1ccc(Cl)c(Cl)c1)C(=O)c1ccccc1SCC(=O)N1CCCC1 | -4.06%
CN(C)Cc1c(C(=O)N/N=C/c2ccncc2)nnn1-c1nonc1N | 6.41%
Cc1ccc(S(=O)(=O)N2[C@@H](c3cccc(C)c3)C(C(=O)O)=C[C@H]2CC2CCCC2)cc1 | 8.82%
Cc1ccc(-n2nnnc2SCC(=O)Nc2ccccc2N2CCCCC2)cc1C | -1.34%
Cc1cc(C)nc(NC(N)=NCCc2ccccc2)n1 | -1.52%
CCCCSCCCNC(=O)C1CCC(CNS(=O)(=O)c2ccccc2)CC1 (configuration not stated) | -20%
COc1cc(NC2c3ccccc3C(=O)N2Cc2ccc3c(c2)OCO3)cc(OC)c1 (configuration not stated) | -1.58%
COc1ccc(NC2c3ccccc3C(=O)N2Cc2ccc3c(c2)OCO3)cc1 (configuration not stated) | 5.36%
O=C(NCCN1CCCCC1)Nc1ccc(Br)cc1 | -24.7%
N#Cc1cc(N2CCCCC2)c([N+](=O)[O-])cc1C#N | 9.08%
O=[N+]([O-])c1cc(F)c(N2CCCCC2)cc1N1CCOCC1 | 10.6%
O=C(CSc1n[nH]c(=O)[nH]c1=O)Nc1ccccc1C(=O)c1ccccc1 | -9.72%
Cc1ccc(NC(=O)CCC(=O)Nc2ccc(C)cc2)cc1 | 4.02%
CCc1cccc(NC(=O)CCCN2C(=O)NC(C)(C)C2=O)c1 | -6.41%
CCCCC(=O)Nc1ccc(F)c(Cl)c1 | 0.54%
O=C(O)CCCCC1SCC2NC(=O)NC21 (configuration not stated) | 22.1%
CCc1cccc(NC(=O)CCSCCC(=O)Nc2cccc(CC)c2)c1 | 14.8%

Structure (SMILES) | inhibition
COC(=O)CCCCC1SCC2NC(=O)NC21 (configuration not stated) | 1.31%
Cc1cccc(C)c1NC(=O)CCCCCC1NC(=O)NC1C (configuration not stated) | 24.2%
CCC(=O)Nc1ccc(F)c(Cl)c1 | -2.47%
COc1ccc(C(C(=O)NC2CCCC2)N(CCN(C)C)C(=O)c2snc(C(N)=O)c2N)cc1 (configuration not stated) | -6.89%
O=C(Cc1ncc(C(F)(F)F)cc1Cl)NC1CC1 | -2.28%
O=C(Cc1cccc(C(F)(F)F)c1)N1CCN(CC(=O)N2CCCC2)CC1 | -1.65%
CCCNC(=O)CN(c1cccc(F)c1)S(C)(=O)=O | -3.24%
COC(CNC(=O)CN1CCN(Cc2ccccc2F)C1=O)OC | -6.42%
COc1ccc(NC(=O)CN2CCN(CC(=O)Nc3ccc(F)cc3)CC2)c(OC)c1 | -6.91%
O=C(COC(=O)c1ccc(O)cc1)NCC1COc2ccccc2O1 (configuration not stated) | -6.24%
Cc1nn(CC(=O)NC(=O)c2ccccc2)c(C)c1[N+](=O)[O-] | -12.3%
COc1ccc(CC(=O)OC2CCCN(C)C2)cc1 (configuration not stated) | 2.07%
Cc1c(F)cccc1NC(=O)CSCC(=O)Nc1ccccc1 | -20.1%
Cc1c(F)cccc1NC(=O)CCC(=O)O | 22.1%
O=C(CCCCC(=O)Nc1ccc(F)cc1)Nc1ccc(F)cc1 | -8.93%
CCCCCC1NC(=O)NC1CCCCCC(=O)O (configuration not stated) | 0.19%
O=C(CCCCCN1C(=O)c2ccccc2C1=O)Nc1ccc(F)cc1 | 15.1%
CC1NC(=O)NC1CCCCC(=O)O (configuration not stated) | 8.09%
COc1ccc(NC(=S)NCCc2ccc(S(N)(=O)=O)cc2)c(OC)c1 | 0.63%
Cc1ccc(C)c(OCCn2cc(/C=C(\C#N)C(=O)NCC3CCCO3)c3ccccc32)c1 (configuration not stated) | 5.75%
O=C(COC(=O)Cc1ccc(Cl)cc1)Nc1ccc(OC(F)F)cc1 | -4.03%
COc1cc(CN2C(=S)NC(C)(C)CC2(C)O)cc(OC)c1 (configuration not stated) | -3.29%
